# Results reported in article PMC4336329 (PLoS ONE, 2015).
# The campaign covered roughly 310,000 compounds. About 14,000 (4.5%) showed an effect of 50% or more. Effects have a minus sign here. Only a selection was taken, and strong results are over-represented in it overall.
# Target: human ether-à-go-go-related gene (hERG) potassium channel (human, UniProt Q12809)
# Experiment: primary screen, population patch clamp on CHO cells stably expressing hERG; higher = less effect of the substance
# 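Also: peak tail current of the secondary pulse compared with the same well before compound.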
# Sequence of human ether-à-go-go-related gene (hERG) potassium channel (Q12809 whole entry, looked up): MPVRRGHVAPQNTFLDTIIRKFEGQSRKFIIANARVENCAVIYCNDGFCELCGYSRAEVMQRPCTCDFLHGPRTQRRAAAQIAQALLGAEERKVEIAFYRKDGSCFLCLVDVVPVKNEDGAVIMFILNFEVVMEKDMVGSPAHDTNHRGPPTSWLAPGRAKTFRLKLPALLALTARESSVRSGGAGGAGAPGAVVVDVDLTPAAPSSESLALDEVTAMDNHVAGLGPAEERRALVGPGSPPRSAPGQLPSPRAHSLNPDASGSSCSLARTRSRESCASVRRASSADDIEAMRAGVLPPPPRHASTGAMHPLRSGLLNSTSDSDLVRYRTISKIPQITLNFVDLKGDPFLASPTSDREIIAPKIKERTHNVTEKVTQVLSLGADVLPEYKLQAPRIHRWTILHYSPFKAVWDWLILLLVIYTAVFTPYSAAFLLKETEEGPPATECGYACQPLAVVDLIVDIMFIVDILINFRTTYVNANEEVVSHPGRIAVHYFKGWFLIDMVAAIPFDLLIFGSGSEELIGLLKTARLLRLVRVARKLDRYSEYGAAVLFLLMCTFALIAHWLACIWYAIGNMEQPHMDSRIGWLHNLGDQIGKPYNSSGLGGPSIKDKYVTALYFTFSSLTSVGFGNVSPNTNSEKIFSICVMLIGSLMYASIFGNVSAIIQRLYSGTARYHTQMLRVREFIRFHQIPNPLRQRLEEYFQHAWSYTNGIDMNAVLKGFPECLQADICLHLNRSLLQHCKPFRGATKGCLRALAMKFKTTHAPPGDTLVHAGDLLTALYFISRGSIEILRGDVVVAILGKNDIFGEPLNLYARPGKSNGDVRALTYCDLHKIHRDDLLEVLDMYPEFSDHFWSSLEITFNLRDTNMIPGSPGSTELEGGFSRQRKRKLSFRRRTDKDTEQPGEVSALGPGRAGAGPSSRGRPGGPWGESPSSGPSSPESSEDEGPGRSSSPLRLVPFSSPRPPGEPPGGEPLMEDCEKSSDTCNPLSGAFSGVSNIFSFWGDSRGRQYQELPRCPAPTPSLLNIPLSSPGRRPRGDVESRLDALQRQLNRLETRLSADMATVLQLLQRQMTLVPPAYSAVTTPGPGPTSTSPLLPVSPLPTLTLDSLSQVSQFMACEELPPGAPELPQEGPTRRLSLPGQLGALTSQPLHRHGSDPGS
row,Structure (SMILES),"hERG current change (%, negative = inhibition) at 10uM [%]"
1,COc1ccc(OC)c(NC(=O)C2CCN(C(=O)C3CC(=O)N(c4ccc(C)cc4)C3)CC2)c1 (centres unmarked),-37.7
2,CC(C)CCNC(=O)CN(Cc1ccc2c(c1)OCO2)C(=O)CCC(=O)Nc1ccccn1,-70.7
3,CC1CC(C)CN(C(=S)Nc2ccc(SC(F)F)cc2)C1 (centres unmarked),-51.8
4,C=CCN1C(=O)C2C(C(=O)NC3CCCC3)C3C=CC2(O3)C1C(=O)NC1CCCC1 (centres unmarked),19
5,O=C(Cn1ncc2c(=O)oc3ccccc3c21)NCCC1=CCCCC1,-3.92
6,CCCCC[C@H]1CN(Cc2ccc(OC)cc2)C(=O)[C@@H]1CC(=O)NCc1ccccc1,-38.6
7,COCCN(CC(=O)NCc1ccc(OC)cc1)C(=O)CCC(=O)Nc1nccs1,-8.1
8,CC(=O)c1cc(CN2CCC(n3nccc3NC(=O)c3ccccc3Cl)CC2)cs1,-56.5
9,Cc1ccc(NC(=O)c2ccc(OC(=O)c3cc4ccccc4o3)cc2)cc1,8.66
10,c1ccc(Cc2nn3c(COc4ccccc4)nnc3s2)cc1,6.61
11,COC(=O)C(Cc1ccccc1)NC(=O)c1ccc(C)cc1 (centres unmarked),5.08
12,OCCc1ccc(-c2ccc(Cl)cc2)o1,7.65
13,C=CCn1c(SCC(=O)NC(=O)c2cccc([N+](=O)[O-])c2)nnc1-c1ccccc1F,-15.5
14,CCCCCCC(=O)Nc1ccc(C(=O)N2CCCC2)cc1,0.864
15,CCC1=Nc2cc(C(=O)NCc3ccco3)ccc2Sc2ccc(C)cc21,-0.612
16,O=C(Nc1ccc(Br)c(C(F)(F)F)c1)c1ccc(C(F)(F)F)cc1,11.8
17,O=C(NNc1nc2ccccc2nc1C(F)(F)F)c1ccccc1,11.9
18,Cc1ccc(C(C)C)c(OCCCNCc2cccnc2)c1.Cl,-37.5
19,CC(C)(C)C(=O)N1CCN(c2ccc([N+](=O)[O-])c(NCC3CCCO3)c2)CC1 (centres unmarked),-20.8
20,CCSc1nsc(SCC)c1C(N)=O,7.66
21,CCn1cc(C2=NOC(C(=O)Nc3ccccc3C(=O)OC)C2)c(C)n1 (centres unmarked),-3.86

row,Structure (SMILES),"hERG current change (%, negative = inhibition) at 10uM [%]"
1,CCNC(=S)N/N=C/c1cccs1,6.26
2,COc1ccc(C(C)NC(=O)CCc2ccccc2)cc1 (centres unmarked),10
3,O=C(NCCCO)C(=O)Nc1cc2c3c(c1)CCN3C(=O)CC2,11.8
4,COc1ccccc1N1CCN(Cc2c[nH]c3ccccc23)CC1,-55.8
5,Cc1cc2oc(C(=O)Nc3c(C)n(C)n(-c4ccccc4)c3=O)c(C)c2cc1C,-24
6,COc1ccc(CCC(=O)N2CCN(S(=O)(=O)c3cccc(Cl)c3)CC2)cc1,-34.8
7,COC(=O)c1ccc(CN2CCCC(C(=O)c3cc(F)ccc3OC)C2)cc1 (centres unmarked),-68
8,Cn1nccc1C(=O)N1CCCC(C(=O)c2ccc(C(F)(F)F)cc2)C1 (centres unmarked),6.14
9,CCN(CC)CCCN1C(=O)CSC1c1ccc([N+](=O)[O-])cc1.Cl (centres unmarked),-72.8
10,CN(C)CCCN(Cc1cc2cc3c(cc2[nH]c1=O)OCO3)C(=S)Nc1cccc(Cl)c1,-45.7
11,O=C(c1cc(-c2ccc(Cl)cc2Cl)on1)N1CCN(C(=O)c2ccco2)CC1,-70.2
12,Cc1c(Cl)cccc1NC(=O)CCN1CCCCCC1,-3.92
13,CCOC(=O)C1CCN(c2c(NCc3ccc(C(=O)NCCOC)cc3)c(=O)c2=O)CC1,-7.38
14,COc1ccc(S(=O)(=O)N(CC(=O)O)c2ccc(C)cc2)cc1,4
15,COc1cccc(N2CCN(C(=O)c3cc(-c4ccc(F)cc4)[nH]c3C)CC2)c1,-68.4
16,O=C(CSc1n[nH]c(-c2ccco2)n1)Nc1ccccc1,-20.4
17,CN(C(=O)COC(=O)c1ccccc1C(=O)N1CCN(c2ccccc2)CC1)c1ccccc1,-17
18,NC(=O)N1N=C2/C(=C/c3ccccc3)CCCC2C1c1ccccc1 (centres unmarked),-17.1
19,Cc1ccccc1-c1nc(CN2CCN(C(=O)c3ccco3)CC2)c(C)o1,-5.18
20,CCn1c(=O)cc(OCC(=O)NC(C)c2ccc3c(c2)OCCO3)c2ccccc21 (centres unmarked),-4.48
21,Cc1ccc(NC(=S)NCCN(C2CCCCC2)C2CCCC2)cc1,-72

row,Structure (SMILES),"hERG current change (%, negative = inhibition) at 10uM [%]"
1,COc1ccc(C2/C=C\CN(CC(C)C)CC(=O)N2Cc2ccc(F)cc2)cc1 (centres unmarked),-6.03
2,CS(=O)(=O)c1ccc(-c2nnc(NC(=O)c3cccc(N4C(=O)CCC4=O)c3)o2)cc1,6.65
3,O=C(N/C(=C/c1cccs1)C(=O)N1CCCCCC1)c1ccccc1,-21
4,CCOC(=O)C1(Cc2cccc(OC)c2)CCN(C2CCOCC2)CC1,-68.7
5,COc1ccc(-c2cc(C(=O)NCCCn3ccnc3)c3ccccc3n2)c(OC)c1,-32
6,CCN(CC)CCNc1ccc(Cl)cc1[N+](=O)[O-].Cl,-61.6
7,Cc1nc2ncnn2c(N2CCCC(C(=O)Nc3ccccc3Br)C2)c1C (centres unmarked),-60.2
8,COc1ccc(C(=O)C2CCCN(Cc3ccc4nonc4c3)C2)c(C)c1 (centres unmarked),-20.3
9,COc1cc(C(NC=O)C(=O)Nc2c(C)cccc2C)ccc1O (centres unmarked),15.1
10,Cc1c(Br)c(C(F)(F)F)nn1CC(=O)NCc1ccccc1,31.8
11,CCOC(=O)C1CCCN(c2c(Nc3ccc(C)c(C)c3)c(=O)c2=O)C1 (centres unmarked),-25.1
12,COc1ccc(C(c2sc3nc(C)nn3c2O)N2CCC3(CC2)OCCO3)cc1 (centres unmarked),-2.74
13,Cc1ccc(C(C)(C)NC(=O)C2CCC(=O)N(CC3CCCCC3)C2)cc1 (centres unmarked),3.82
14,O=C(Nc1ccc(N2CCN(C(=O)c3ccccc3)CC2)c(Cl)c1)c1ccco1,-29.5
15,COc1ccc(NC(=O)N(Cc2cc3cc(OC)ccc3[nH]c2=O)CC2CCCO2)cc1 (centres unmarked),-31.6
16,O=C(CSc1nnc(SCc2ccc(Cl)cc2)s1)N1CCN(C(=O)c2ccco2)CC1,-33.7
17,O=S(=O)(c1cccc(COc2c(Cl)cccc2Cl)c1)N1CCOCC1,-12
18,O=C(CN1CCN(c2ccccn2)CC1)NCCc1ccccc1,-9.55
19,CC(=O)CCc1ccc(OCCCCN2CCC(Cc3ccccc3)CC2)cc1.O=C(O)C(=O)O,-79.5
20,CC(=O)Nc1nonc1-c1nc2ccccc2n1Cc1ccccc1,13.2
21,C=CCOc1c(CNc2ccc3[nH]c(=O)[nH]c3c2)cccc1OC,10.1

row,Structure (SMILES),"hERG current change (%, negative = inhibition) at 10uM [%]"
1,O=C(CCN1CCCCO1)N1CCCC(Nc2cccc(F)c2)C1 (centres unmarked),14
2,Cl.c1ccc2c(c1)oc1c(NCCCn3ccnc3)ncnc12,-58.7
3,CN1CCN(C(CNS(=O)(=O)c2cccs2)c2cccnc2)CC1 (centres unmarked),-21.4
4,O=C(NS(=O)(=O)Nc1ccc(Cl)cc1)c1c[nH]c2ccccc12,23.2
5,CN(Cc1c(F)cccc1Cl)C(=O)c1cccc(S(=O)(=O)NCc2ccccc2)c1,-28
6,COc1cc2c(cc1OC)C(C)N(S(=O)(=O)c1cccs1)CC2 (centres unmarked),-12.9
7,COc1cccc(NC(=O)CN(C)C(=O)Cc2c(C)nc3ccccc3c2C)c1,-62.8
8,Cn1cnc2cc(NCc3ccccc3O)ccc21,6.3
9,CCN1CCN(Cc2cc(OC)c(OC)cc2[N+](=O)[O-])CC1,8.59
10,CS(=O)(=O)N1CCCC(C(=O)NCCCN2CCC(Cc3ccccc3)CC2)C1 (centres unmarked),-33.5
11,CC(C)Cn1c(N)c(C(=O)COC(=O)C2=COCCO2)c(=O)n(C)c1=O,14.1
12,Cc1ccccc1C(=O)c1cccn1CC(=O)N1CCCCC1,10.6
13,Cc1ccc(-c2ccc(=O)n(CC(=O)NCCCN3CCCCC3C)n2)cc1 (centres unmarked),-10.3
14,COc1cc(C)ccc1OCCCCOc1ccccc1C(C)=O,3.3
15,CC(=O)N1CCN(c2ccccc2NC(=O)COc2ccc(Br)cc2)CC1,-9.2
16,Cc1ccccc1S(=O)(=O)Cc1ccc(C(=O)N2CCN(c3ccccc3F)CC2)o1,-40.7
17,Cn1c(=O)n(C)c2cc(C(=O)c3ccccc3)ccc21,-1.74
18,CC(C)OC(=O)CSc1nnc(-c2ccc(Cl)cc2Cl)o1,-7.24
19,COc1ccc(CC(=O)N2N=C(C)CC2(O)c2cccnc2)cc1OC (centres unmarked),-17
20,O=C(C[n+]1ccccc1)Nc1nc2ccccc2s1.[Cl-],0.223
